Screens as filed in PubChem.
TDP1 block: qHTS Assay for Inhibitors of Tyrosyl-DNA Phosphodiesterase (TDP1) | Tyrosyl-DNA phosphodiesterase 1 (Homo sapiens), Q9NUW8 | recombinant TDP1, AlphaScreen DNA substrate cleavage | Potency, µM (doses to about 130 µM), for inactives: at the top dose activity change, negative = inhibition, hits mostly inhibitors | 350,000 compounds, 0.28% hits; also: potency is read from the fitted curve at half-maximal effect; % is scaled to controls: 0 for no effect and ±100 for the full control effect; nearly all actives have a fitted effect of over 40% in size
Target sequence (Q9NUW8 whole entry, looked up): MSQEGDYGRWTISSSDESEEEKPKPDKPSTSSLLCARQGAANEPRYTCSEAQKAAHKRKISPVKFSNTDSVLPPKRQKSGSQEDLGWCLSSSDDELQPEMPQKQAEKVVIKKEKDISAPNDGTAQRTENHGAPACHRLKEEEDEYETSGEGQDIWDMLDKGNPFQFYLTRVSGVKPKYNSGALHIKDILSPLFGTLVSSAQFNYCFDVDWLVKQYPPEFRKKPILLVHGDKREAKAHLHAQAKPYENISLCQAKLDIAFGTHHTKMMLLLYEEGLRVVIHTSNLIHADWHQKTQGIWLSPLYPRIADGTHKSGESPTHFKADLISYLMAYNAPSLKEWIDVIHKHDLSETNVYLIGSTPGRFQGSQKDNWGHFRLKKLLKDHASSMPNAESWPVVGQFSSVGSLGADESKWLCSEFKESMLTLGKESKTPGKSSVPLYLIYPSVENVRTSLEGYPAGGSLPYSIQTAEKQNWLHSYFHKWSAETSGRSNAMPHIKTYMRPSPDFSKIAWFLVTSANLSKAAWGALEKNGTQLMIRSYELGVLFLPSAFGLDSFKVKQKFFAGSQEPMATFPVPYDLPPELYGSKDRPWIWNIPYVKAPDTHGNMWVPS
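Signal: AlphaScreen proximity between streptavidin donor and anti-FITC acceptor beads on intact substrate. Reaction: Tdp1 1 nM, substrate 15 nM final, 5 min RT after 15 min compound preincubation.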
TDP1 cell noCPT: qHTS for Inhibitors of human tyrosyl-DNA phosphodiesterase 1 (TDP1): qHTS in cells in absence of CPT; 420,000 compounds, 15% hits; Potency, µM (top dose mostly 46.2 µM), for the others: at the top dose activity change, negative = growth inhibition, most hits filed as inhibitors; AID 686978, 2013; DT40 Tdp1-/- hTDP1 cells, no CPT, ATP luminescence, 48 h; also: potency is read from the fitted curve at half-maximal effect; % is scaled to controls: 0 for no effect and ±100 for the full control effect; nearly all actives have a fitted effect of over 55% in size
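Seeded 400 DT40-hTDP1 cells/well (vehicle DMSO, no 20 nM CPT); pinned compounds; ≥48 hr at 37 °C; CellTiter-Glo luminescence as viability measure.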
DT40 TDP1 CPT: qHTS for Inhibitors of human tyrosyl-DNA phosphodiesterase 1 (TDP1): qHTS in cells in presence of CPT; AID 686979, 2013; Potency, µM (doses to about 46.2 µM), without a hit: at the top dose activity change, negative = growth inhibition, usual class: inhibitors; chicken DT40 Tdp1-/-;hTDP1 cells + 20 nM CPT, ATP luminescence, 48 h; 420,000 compounds, 12% hits; also: potency is read from the fitted curve at half-maximal effect; % is scaled to controls: 0 for no effect and ±100 for the full control effect; nearly all actives have a fitted effect of over 55% in size
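Chicken DT40 Tdp1-/- cells complemented with human TDP1, 400 cells/well, exposed to compounds plus 20 nM camptothecin for at least 48 h at 37 C; viability read as ATP content by CellTiter-Glo luminescence.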
IL-1B inflam inh: qHTS for Inhibitors of Inflammasome Signaling: IL-1-beta AlphaLISA Primary Screen; activity change, % at 57.5 µM; 360,000 compounds, 4.7% hits; THP-1 LPS/ATP IL-1B secretion, AlphaLISA, 16 h; hits give low values; in the data active = activity change below about -50%; inconclusive = mostly about -30% to -49%; also: % is scaled to controls: 0 for no effect and ±100 for the full control effect
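Secreted IL-1B measured by AlphaLISA bead assay after 16 h compound exposure of THP-1 cells; compounds (final up to 57.5 uM) added 1 h before LPS (250 ng/mL) and ATP (1.25 mM) stimulation; lower signal means less secretion.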
HepG2 tox: qHTS for Inhibitors of TGF-b: Cytotox Counterscreen; HepG2 CAGA-GFP viability, ATP luminescence, 18 h; Potency, µM (doses to about 46.1 µM), for the others: top-dose activity change, negative = cytotoxicity, actives largely listed as cytotoxic; 410,000 compounds, 0.76% hits; AID 588856, 2011; also: potency is read from the fitted curve at half-maximal effect
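CellTiter-Glo luminescence gave cytotoxicity after 18 hours at 37 degrees C. The cells were HepG2 CAGA-GFP in 1% FBS DMEM, stimulated with 500 pg/mL TGF-beta after compound addition. %Activity was normalised to no-cell wells (complete cell-killing) and DMSO (no toxicity), and curves were fitted and classified.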
TGFb inhibitor: qHTS for Inhibitors of TGF-b. AID 588855, 2011. HepG2 CAGA-GFP TGF-b/SMAD3 reporter, GFP fluorescence, 18 h; TGF-beta stimulated, 500 pg/mL final. Potency, µM (series often up to 46.1 µM), without a hit: at the top dose activity, negative = inhibition, most hits filed as inhibitors. 410,000 compounds, 1.2% hits; also: potency is read from the fitted curve at half-maximal effect; % is scaled to controls: 0 for no effect and ±100 for the full control effect; nearly all actives have a fitted effect of over 65% in size
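Inhibition was scored as loss of TGF-beta-induced (500 pg/mL final, 18 hours, 37 degrees C) GFP in HEPG2 cells carrying a CAGA-GFP reporter, in DMEM with 1% FBS. Well GFP was summed per cell; Activity was normalised to unstimulated and stimulated DMSO wells, then concentration-response fitting.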
Active calls of the source: *; ? = inconclusive; nt = no result shown; [ ] = remark or other dose. The list is not random: actives were taken first. Their share in the collection is about 18%. Unless noted, calls follow the shape of the dose curve; as a rule, active = well fitted curve in the direction sought with a large enough effect; inconclusive = small, poorly fitted or top-dose-only effect, or another doubt; inactive = no such curve, though single readings can be large; an effect the other way counts as inactive or inconclusive.

SMILES	TDP1 block	TDP1 cell noCPT	DT40 TDP1 CPT	IL-1B inflam inh	HepG2 tox	TGFb inhibitor
CC1CC(C)CN(C(=O)CCNS(=O)(=O)c2ccc3c(c2)CCC(=O)N3)C1 (centres undefined)	-5%	-2%	-10%	-5	9%	-6%
CCCN1C(=O)C(Cc2nc3ccccc3c(=O)n2-c2ccc(OC)cc2)c2cc(C)ccc21 (centres undefined)	5%	4.1µM*	9.2µM*	nt	-1%	1%
CCOC(=O)CN1C2=NCCCN2c2ccccc21	-5%	2%	4%	-3	6%	-10%
COCC(=O)N1CCC2(CCCN(Cc3ccccc3OC)C2)CC1	nt	4%	25%	nt	nt	nt
COC(=O)c1ccc(NC(=O)CC2C(=O)N(c3cccc(OC)c3)C(=O)N2Cc2cccs2)cc1 (centres undefined)	-6%	?	?	nt	-5%	-1%
Cc1c(C(=O)OC2CCC(C)CC2)[nH]c2c1C(=O)CC(c1ccccc1Cl)C2 (centres undefined)	0%[12.3 µM]	4.6µM*	5.2µM*	nt	-5%	-4%
CN(CC(=O)Nc1ccc(Cl)c(C(F)(F)F)c1)S(=O)(=O)c1cnc[nH]1	nt	15µM*	15µM*	12	-15%	-18%
CCCCCCn1c(C(C)O)nc2ccccc21 (centres undefined)	0%	?	?	35	-1%	10%
CCc1ccc(C(O)(CNCc2ccccc2)c2ccccc2)cc1 (centres undefined)	nt	21µM*	23µM*	-10	-48%	?
CCOP(=O)(c1ccccc1)c1nc(-c2ccccc2Cl)oc1N1CCCCC1 (centres undefined)	0%	?	?	-67*	-70%	?
Cc1cccc2c(Nc3ccc4c(c3)OCO4)nc(CN3CCC(N4CCCCC4)CC3)nc12	nt	21µM*	15µM*	nt	nt	nt
O=C(NCC1CCCO1)c1ccccc1NS(=O)(=O)c1cc([N+](=O)[O-])ccc1Cl (centres undefined)	5%	?	15µM*	32	-9%	0%
O=C1c2c(-c3ccc(Br)cc3)noc2CCN1Cc1cn(Cc2ccccc2)nn1	nt	18µM*	?	-8	nt	nt
CCOC(=O)CSc1nc2c(sc3ccccc32)c(=O)n1Cc1ccc(OC)cc1	-4%	?	-27%	nt	4%	4%
CC1CCC(C(=O)NNC(=O)c2cc(-c3ccco3)[nH]n2)CC1 (centres undefined)	0%	16µM*	18µM*	-4	-16%	-19%
NCC(c1ccccc1Cl)c1c[nH]c2ccccc12 (centres undefined)	4%	13µM*	5.2µM*	?	-37%	-19%
Cc1cc(Cl)cc(Cl)c1OCCOCCN(C)C	nt	15µM*	?	0	-44%	-11%
Cc1ccc(Nc2cc(C)nc3nc(Cc4ccc(Cl)cc4)nn23)cc1	2%	15µM*	18µM*	nt	-58%	4µM*
CC1Sc2ccc(S(=O)(=O)CCC(=O)NCc3ccc(Cl)cc3)cc2NC1=O (centres undefined)	-5%	?	?	76	-16%	?
Cc1cccc(N(C)C(=O)C2CCCN2S(=O)(=O)c2cccc3nsnc23)c1 (centres undefined)	1%	-8%	-26%	?	3%	-4%
Cc1ccccc1N=C1Nc2ccc(Cl)cc2N[C@]12C[C@H]1CCCC(=O)N3CC[C@@H](C2)[C@@H]13	nt	?	?	nt	8%	4%
Clc1ccc(Sc2cc(N3CCOCC3)nc(-c3ccccc3)n2)cc1	2%	29µM*	?	0	-7%	4%
Cc1ccc(C(=O)N2CCN(c3ccccc3)CC2)cc1S(=O)(=O)N1CCOCC1	4%	?	?	-2	-2%	7%
COc1ccc(NC(=O)C2CCCN(C(=O)c3ccc(Cl)cc3)C2)cc1S(=O)(=O)N(C)C (centres undefined)	2%	-17%	?	12	0%	-10%
CCOC(=O)C1CCN(C(=O)C(CCSC)NC(=O)c2ccccc2OC)CC1 (centres undefined)	2%	?	?	8	1%	-17%
SMILES	TDP1 block	TDP1 cell noCPT	DT40 TDP1 CPT	IL-1B inflam inh	HepG2 tox	TGFb inhibitor
CCOC(=O)c1ccccc1NC(=O)CSc1ccc(-c2ccccn2)nn1	2%	?	3.7µM*	149	-8%	8%
Cc1ccc(C)c(N2CCN(CCCNC(=O)c3ccc4nc(C(C)C)oc4c3)CC2)c1	3%	3.7µM*	7.3µM*	nt	-38%	?
O=C(NCCc1ccccc1)C1CCCN1C(=O)Nc1ccccc1 (centres undefined)	7%	2%	7%	1	11%	2%
COc1cc(NC(=O)c2noc3c2CCc2ccccc2-3)cc(OC)c1OC	1%	16µM*	7.3µM*	nt	-38%	?
Cc1cccc(-c2nc(CS(=O)CC(=O)N3CCN(C)CC3)c(C)o2)c1 (centres undefined)	5%	-12%	3%	-8	-24%	-1%
CCCCCOC(=O)CSc1nc2sc3c(c2c(=O)n1Cc1ccccc1)CC(C)(C)OC3	3%[2.28 µM]	?	-2%	nt	-68%	0%
CC1Cc2ccccc2N1c1ncnc2nc[nH]c12 (centres undefined)	5%	23µM*	?	-11	-52%	?
C[C@@H]1CN([C@@H](C)CO)C(=O)CCCn2nncc2CO[C@@H]1CN(C)S(=O)(=O)c1ccccc1	nt	-25%	-7%	21	7%	6%
CC(C)c1cc(=O)n2c(nc3ccccc32)[nH]1	5%	?	?	-1	-41%	-17%
COc1ccc(CC(=O)NNC(=S)NC(=O)c2cc(OC)c(OC)c(OC)c2)cc1	nt	7.3µM*	9.2µM*	21	-5%	-3%
COc1ccc2cc(Br)ccc2c1CC(=O)NC(C)C	6%	?	-9%	-11	0%	0%
CCN(c1ccccc1)S(=O)(=O)c1ccc(Cl)c(NC(=O)CN2C(=O)NC3(CCCC3)C2=O)c1	2%	18µM*	?	?	-36%	?
O=C(c1cc(COc2ccc(F)cc2Cl)on1)N1CC2C[C@@H]3CC1C[C@H](C2)C3	0%	?	1.3µM*	-16	-7%	-2%
CCOc1ccc(Nc2ccc3nonc3c2[N+](=O)[O-])cc1	nt	?	4%	-11	-4%	3%
CN(c1ccccc1)S(=O)(=O)c1ccc(NC(=O)CC(=O)c2ccccc2)cc1	nt	18µM*	?	0	-11%	?
CCCCOc1ccccc1Cn1c(=O)oc2ccc(C)cc21	-4%	?	?	21	-2%	-26%
